Hits are enriched below; roughly 7.4% of the tested compounds scored in any of these assays.
FLuc counter = firefly luciferase modulation, counter-screen for miR-21 project | P08659 | purified FLuc, Km substrates, luminescence inhibition | Potency, µM (series often up to 57.5 µM), for the others: at the highest dose activity change, negative = inhibition, hits mostly inhibitors | 360,000 compounds, 6.9% hits | AID 588342;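 further: plate controls were vehicle for no effect and reference inhibitor for full effect; nearly all actives have a fitted effect of over 55% in size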
Target sequence (P08659 whole entry, looked up): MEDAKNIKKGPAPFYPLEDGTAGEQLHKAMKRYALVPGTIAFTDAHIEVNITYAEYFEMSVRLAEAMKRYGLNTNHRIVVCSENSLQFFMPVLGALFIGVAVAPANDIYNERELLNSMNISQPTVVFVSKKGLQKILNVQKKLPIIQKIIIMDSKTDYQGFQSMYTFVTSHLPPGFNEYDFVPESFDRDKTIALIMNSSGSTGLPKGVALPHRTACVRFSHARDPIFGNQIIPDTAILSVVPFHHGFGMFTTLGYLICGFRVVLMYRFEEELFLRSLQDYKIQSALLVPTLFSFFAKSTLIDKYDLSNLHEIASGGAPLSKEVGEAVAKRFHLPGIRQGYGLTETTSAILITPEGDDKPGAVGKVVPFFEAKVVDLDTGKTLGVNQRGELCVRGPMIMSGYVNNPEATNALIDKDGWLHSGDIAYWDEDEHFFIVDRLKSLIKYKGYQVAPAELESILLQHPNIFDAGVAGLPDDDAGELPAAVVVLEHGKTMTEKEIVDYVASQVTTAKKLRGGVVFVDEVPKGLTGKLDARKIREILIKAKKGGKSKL
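Purified P. pyralis luciferase, 10 nM final, with Km-level 10 uM D-luciferin and 10 uM ATP in 50 mM Tris acetate pH 7.5, 10 mM Mg acetate, 0.01% Tween-20, 0.05% BSA; 6-point qHTS titration about 60 µM downward; luminescence read.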
ELG1 genotox = genotoxicity induction in ELG1-luciferase HEK293T cells. 330,000 compounds, 1.3% hits. HEK293T ELG1-luciferase reporter, luminescence, 16 h. Potency, µM (highest dose often 46 µM), without a hit: top-dose activity change, positive = activation, hits mostly activators; further: % of control where 0% means no effect; nearly all actives have a fitted effect of over 60% in size
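HEK293T cells expressing luciferase-tagged ELG1 were exposed to compound or DMSO vehicle for 16 hr at 37 °C and 5% CO2. Luciferase activity was then measured with ONE-Glo after 30 min at room temperature.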
NPC1 prom act = activates the NPC1 promoter | Huh7 NPC1 promoter luciferase reporter, 24 h | Potency, µM (top dose mostly 9.22 µM), for the others: top-dose activation, most hits filed as activators | 320,000 compounds, 2.4% hits | AID 485313; further: % of control where 0% means no effect; nearly all actives have a fitted effect of over 60% in size
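NPC1 promoter–luciferase Huh7 cells; 24 h compound; luminescence.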
SMN2 splice enh = SMN2 splice variant enhancement. AID 1458. 210,000 compounds, 2.8% hits. Potency, µM (highest dose often 46.1 µM), inactives show at the top dose activity change, positive = activation, actives largely listed as activators. HEK293 SMN2-luciferase splicing reporter, luminescence, 30-36 h; further: % of control where 0% means no effect; nearly all actives have a fitted effect of over 55% in size
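qHTS luciferase splicing reporter: luminescence rises when SMN2 exon 7 is included in transfected HEK293 cells. Compound exposure lasted 30-36 h at 37C, with 4.5 mM final sodium butyrate as control, followed by a ONE-Glo read.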
Rab9 promoter act = Rab9 promoter activation; Huh7 Rab9 promoter-luciferase reporter, luminescence, 24 h; Potency, µM (doses to about 9.22 µM), for the others: at the top dose activation, negative = inhibition, hits mostly activators; 320,000 compounds, 2.8% hits; further: % of control where 0% means no effect; nearly all actives have a fitted effect of over 60% in size
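Luciferase signal after 10 min detection reagent at ambient indicates Rab9 promoter upregulation; stably transfected Huh7 cells were treated 24 h with compound in DMSO at 37 °C, 5% CO2.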
The depositor's hits bear a star; ? = inconclusive; . = no result given; [ ] = remark or other dose. The call rests on the fitted dose curve; in most records, active means well fitted curve in the direction sought with a large enough effect; inconclusive means small, poorly fitted or top-dose-only effect, or another doubt; inactive means no such curve, though single readings can be large; an effect the other way counts as inactive or inconclusive. Potency means the concentration at half of the fitted maximal effect.

SMILES | FLuc counter | ELG1 genotox | NPC1 prom act | SMN2 splice enh | Rab9 promoter act
N/C(=N\OC(=O)CCCOc1ccccc1)c1ccncc1 | -2% | 1% | 0% | 10% | -4%
CC(C)(C)NC(=O)NC(=O)COC(=O)c1cccc(S(=O)(=O)N2CCCCC2)c1 | 0% | 3% | -4% | 11% | -9%
O=C(Nc1cccc(N2C(=O)C3CCCCC3C2=O)c1)c1ccccc1 (stereo not given) | 19µM* | 6% | 2% | . | -6%
Cc1oncc1-c1csc(-c2ccccc2)n1 | ? | ? | 10% | 13% | 29%
CCn1c2ccc(Cl)cc2c2nc3ccccc3nc21 | ? | 0% | -5% | -11% | 7%
C/C(=N\Nc1ccc([N+](=O)[O-])cc1)c1ccc(N2CCOCC2)cc1 | 8.5µM* | 6% | 17% | . | 1%
CC(C)C(=O)Nc1nnc(NC(=S)Nc2ccccc2)s1 | 21µM* | ? | ? | 30% | 4.5µM*
Cc1cc2oc(C(=O)Nc3c(C(=O)Nc4ccccc4)oc4ccccc34)cc(=O)c2cc1C | 2% | . | . | 1% | .
CC(=O)Nc1ccc(C(=O)N/N=C/C2CC3C=CC2C3)cc1 (stereo not given) | -10% | 0% | -7% | -4% | 1%
O=C(c1ccc(COc2ccc(Cl)cc2)cc1)N1CCCCC1 | 12µM* | ? | ? | 12% | ?
Cc1nc(-c2ccc(Cl)cc2)sc1C(=O)O | 15µM* | ? | ? | 11µM* | ?
Cc1noc(C)c1-c1nc(N2CCNCC2)c2ccccc2n1 | . | . | . | 1% | .
Cc1c(Cl)cccc1Nc1nc(N)nc(CSc2ncccn2)n1 | ? | 16µM* | 23% | 8% | ?
CCOc1ccccc1Nc1nc(N)nc(CSc2nncn2C)n1 | 4% | -1% | -2% | 0% | -5%
O=C1/C(=C/Nc2cccc([N+](=O)[O-])c2)CCc2ccccc21 | 2.7µM* | ? | 2.8µM* | 11µM* | 2.5µM*
COc1ccc(N=Nc2c(N)n[nH]c2N)cc1 | ? | 11% | 29% | . | ?
Cc1ccc(CSc2nc3cccnc3n2Cc2ccc(C(=O)NCCc3cccs3)cc2)cc1 | 0.43µM* | . | . | . | .
Cc1ccccc1CSc1ncc(Cl)c(C(=O)Nc2nc3ccc(F)cc3s2)n1 | -9% | . | . | 4% | .
Cc1ccc(NC(=O)Nc2cccnc2)cc1Cl | 4.8µM* | ? | ? | . | 28%
O=C(Nc1ccc(F)cc1)c1ccccc1F | 21µM* | . | . | 7% | .
CCc1nnc(NS(=O)(=O)c2ccc(NC(=O)Nc3ccc(OC)cc3)cc2)s1 | ? | -7% | -5% | . | -1%
CC(NC(=O)c1ccc(C23CC4CC(CC(C4)C2)C3)cc1)C(=O)O (stereo not given) | 19µM* | -2% | 0% | 10% | 1%
CCNC(=O)CN(CCc1ccccc1)S(=O)(=O)c1ccc(OC)cc1 | -1% | -1% | 1% | -17% | 3%
S=c1[nH]nc(CSc2nc3ccccc3s2)n1C1CCCCC1 | -6% | -8% | 0% | -12% | 2%
Cc1cccc(NC(=O)Nc2ccc([N+](=O)[O-])cc2)n1 | 2% | 9% | ? | 23% | 2.2µM*
SMILES | FLuc counter | ELG1 genotox | NPC1 prom act | SMN2 splice enh | Rab9 promoter act
Nc1ccc2c(c1)N1CCN=C1S2 | 8% | 1% | -4% | 5% | -4%
CCCc1ccc(OCc2nc(-c3ccc(NC(=O)c4cccs4)cc3)no2)cc1 | 13µM* | ? | 22% | ? | ?
CCn1c(=O)n(CC)c2cc(N3CCCC3)c(NC(=O)Nc3cc(C)cc(C)c3)cc21 | -2% | . | . | . | .
CCOc1ccc(S(=O)(=O)NCc2cccn2Cc2cccc(C)c2)cc1 | -16% | . | . | . | .
O=c1oc2ccccc2c(O)c1/C=N/c1ccccn1 | 11µM* | -3% | -5% | -6% | 2%
CCN(CC)c1ccc2cc(-c3nc4ccccc4n3C)c(=O)oc2c1 | 1.9µM* | ? | ? | ? | 16%
COC(=O)c1sc(-c2ccc(C(C)(C)C)cc2)cc1NC(=O)CSCC(=O)O | 3.4µM* | 9% | 4% | . | -2%
O=C(Nc1cccc(-c2cnc3ccccc3n2)c1)c1ccccc1 | -13% | 15% | 4% | -9% | 17%

Screening results: PubChem, National Center for Advancing Translational Sciences (NCATS)
